Screening results: PubChem, SRMLSC
A340 absorber = compound absorbs light at 340 nm; compound absorbance at 340 nm, fold over control; fold change at 10 µM; 65,000 tested, under 10 active; AID 708;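 active means at 10 µM dose, initial 340 nm absorbance at least 2 fold that of control wells; inactive means change under 2 fold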;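 further: initial absorbance extrapolated from kinetic A340 decline of NADH oxidation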
NADH enzymes = blocks coupling enzymes of NAD/NADH assays. coupled PK/LDH NADH assays, four targets. IC50, µM (titrated, usually from 10 µM). hit rate 0.02% among 65,000. AID 774;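 active means single-dose screening hits from any of four coupled enzyme assays that gave an IC50 when retested across doses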;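 further: the DPM-DC format reads NADH fluorescence rather than 340 nm absorbance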
PMK inhibit = inhibitors of Streptococcus pneumoniae phosphomevalonate kinase. purified PMK, PK/LDH-coupled NADH absorbance 340 nm. inhibition, % at 10 µM. hit rate 0.49% among 65,000;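 active means top-ranked compounds by inhibition in the single 10 µM screen, taking a fixed number of the strongest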
DPM-DC inhibit = inhibitors of Streptococcus pneumoniae diphosphomevalonate decarboxylase; purified DPM-DC, PK/LDH coupled NADH fluorescence; calls only at 10 µM; hit rate 0.49% among 65,000;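 active means the 320 compounds with the highest percent inhibition in the single-dose primary screen, excluding strongly autofluorescent ones, cut at about 32% in these data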;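 further: kinetic rate of NADH fluorescence loss reporting ADP formed by the decarboxylase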
MK inhibit = S. pneumoniae mevalonate kinase inhibition. purified MK, PK/LDH-coupled NADH absorbance 340 nm. inhibition, % at 10 µM. hit rate 0.48% among 65,000;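 active means ranked among the strongest by inhibition in the single 10 µM screen, a fixed top-ranked set picked for dose follow-up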
Fluor 339 460 = intrinsic fluorescence of library compounds, ex339/em460 – biochemical, MLSMR library, data from DPM-DC assay, artefact control, profiling panel. compound autofluorescence, ex339/em460 nm, NADH buffer; stronger effect = higher value; 1 = no-compound wells, NADH background. AID 709. hit rate 5.5% among 65,000. fluorescence fold increase at 10 µM;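 active means at 10 µM, mean starting fluorescence two-fold or more over control wells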;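 further: signal is the first read of a kinetic run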
Hits are given with their value; - = inactive; . = no result shown; + = active, no number. An excerpt weighted towards active compounds, which were near 6.5% of everything screened.

SMILES	A340 absorber	NADH enzymes	PMK inhibit	DPM-DC inhibit	MK inhibit	Fluor 339 460
CC(=O)COc1cc(C)cc2oc(=O)c(C)c(C)c12	-	-	-	.	-	3.9
CC1CCN(Cc2ccc(NC(=O)CC3Oc4ccccc4NC3=O)cc2)CC1 (stereo not drawn)	-	-	-	-	-	-
COc1cc(OC)c(OC)cc1/C=N/n1c(C)nnc1C	-	-	-	.	-	2.16
CCN(CC)C(=O)COc1cccc2ccccc12	-	-	-	-	-	-
O=C(Nc1c(C(=O)O)[nH]c2ccccc12)NC1CCCCC1	-	-	-	.	-	3.9
Cc1cc(C)c2c(n1)nn1c(NCCN3CCOCC3)cc(C)nc21	-	-	-	.	-	3.8
CCC1(C)Cc2ccccc2-c2nc(NCCO)n(-c3ccccc3)c(=O)c21 (stereo not drawn)	-	-	-	.	-	2.34
Cc1nn2cc(-c3ccc(-c4ccccc4)cc3)nc2s1	-	-	-	-	-	2.2
CCOC(=O)c1c(NC(=O)c2cc(C3CC3)on2)sc(C(C)=O)c1C	-	-	-	-	-	-
CCCn1c(C)nc2c(c1=O)c1nc3ccccc3nc1n2-c1ccc2c(c1)OCCO2	-	-	-	+	-	2.6
CCSc1nc(N2CCOCC2)c2c(c1C#N)CCCC2	-	-	-	-	-	-
Cc1nnc2sc(-c3ccc(NC(=O)CSc4ccc(Cl)cc4)cc3)nn12	-	-	-	-	-	-
CCOC(=O)C1=C(N)OC2=C(C(=O)CCC2)C1c1ccc(C)s1 (stereo not drawn)	-	-	37.0	-	-	-
Cc1ccc2nc(-c3ccc4c(c3)OCCO4)cc(C(=O)O)c2c1	-	-	-	-	-	-
O=C1CC(Cc2ccccc2)C(=O)N1CCCn1ccnc1 (stereo not drawn)	-	-	-	-	-	-
COc1ccc(-c2cc(C(F)(F)F)nc(SCCC(=O)N3CCN4CCCC4C3)n2)cc1 (stereo not drawn)	-	-	-	+	-	2.33
O=C(COc1ccc(-n2cnnn2)cc1)NC(=O)NCc1ccccc1	-	-	-	-	-	-
c1ccc(-c2cnnc(SCc3cn4cccnc4n3)n2)cc1	-	-	-	-	-	-
CCCc1cc(N2CCN(c3ccccn3)CC2)n2nc(C)c(-c3ccccc3)c2n1	-	-	-	-	-	2.8
CCCn1c(=N)c(C(=O)NCc2ccc3c(c2)OCO3)cc2c(=O)n3cccc(C)c3nc21	-	-	-	-	-	2.11
COc1ccc(-c2c3c(=O)n(C)c(=O)n(C)c3cn2Cc2ccccn2)cc1	-	-	-	-	-	-
COc1ccc(OC)c(C(c2nnnn2C2CCCC2)N2CCN(c3ccccc3)CC2)c1 (stereo not drawn)	-	-	-	-	-	-
COc1ccccc1N1CCN(c2cc(N3CCCC3)nc(C)n2)CC1	-	-	-	-	-	-
Cc1nn(-c2ccc(C(=O)O)cc2)c(N)c1-c1ccccc1	-	-	-	-	-	-
COc1ccc(N2CCN(c3ccc(N)cc3C#N)CC2)cc1	-	-	-	-	-	-
SMILES	A340 absorber	NADH enzymes	PMK inhibit	DPM-DC inhibit	MK inhibit	Fluor 339 460
COc1ccc2nc3c(cc2c1)c(NC(=O)C1CCCO1)nn3CC(C)C (stereo not drawn)	-	-	-	.	-	3.71
Cn1c(Cc2ccccc2)nnc1SCC(=O)Nc1ccccc1N1CCOCC1	-	-	-	-	-	-
NC(=O)c1ccccc1NC(=O)CS(=O)(=O)Cc1ccccc1	-	-	-	-	-	-
CCN(CC)C(NC(=O)c1ccccc1)C(=O)c1ccccc1 (stereo not drawn)	-	-	-	-	-	-
COc1cc2c(cc1OC)-c1cc(NCc3ccccn3)nc(=O)n1CC2	-	-	-	.	52	3.4
CCCc1cc(=O)[nH]c(SCC(=O)Nc2cc3c(cc2C(C)=O)OCO3)n1	-	-	-	-	-	2.1
Cn1cnc2c1c(=O)n(CC(O)CO)c(=O)n2C (stereo not drawn)	-	-	-	-	.	-
COCCNC(=O)c1cc2c(=O)n3cccc(C)c3nc2n1C	-	-	-	.	-	2.1
COc1ccc(-c2ccc(-c3noc(-c4ccccc4)n3)c(OC)n2)cc1	-	-	-	.	-	3
CCOC(=O)c1c(NC(=O)c2cc(C3CC3)on2)sc2c1CCCC2	-	-	27.0	.	-	2.09
CCOc1ccc(CCNC(=O)Cc2nn[nH]n2)cc1OCC	-	-	-	-	-	-
CC(=O)c1ccc(-c2nc3c4ccccc4ccn3c2C(C)=O)o1	-	-	-	.	-	2.2
Cc1ccc(CCNC(=O)C2CCN(C(=O)N(C)C)CC2)cc1	-	-	-	-	-	-
Cn1c(=O)c2c(-c3ccccc3)n(-c3ccccc3O)cc2n(C)c1=O	-	-	-	-	-	2.2
O=P(C1=C(N2CCOCC2)/C(=C\c2ccccc2)CC1)(N1CCOCC1)N1CCOCC1	-	-	-	-	-	-
Cn1c(=O)c2[nH]c(Nc3ccccc3)nc2n(C)c1=O	-	-	-	-	-	-
O=c1c2ccccc2nc2n1CCN2Cc1ccc(Cl)cc1	-	-	-	.	-	2.2
CC1(c2ccc(Cl)cc2)NC(=O)N(CC(=O)N2CCCC2)C1=O (stereo not drawn)	-	-	-	-	-	-
O=C(CCCc1nc(-c2ccccc2)no1)N1CCOCC1	-	-	-	-	-	-
Cc1cccn2c(N)c(-c3ccccc3)nc12	-	-	-	.	-	2.1
Cc1ccc(-c2nc3cc(N)ccc3o2)cc1	-	-	-	.	-	-
CCOC(=O)c1snc2c(=O)[nH]cnc12	-	-	-	.	-	3.7
Cc1nc2c(=O)n(C)c(=O)[nH]c2n1Cc1ccccc1	-	-	-	-	-	-
COc1ccc(C2=CC(c3ccc(C)cc3)n3nnnc3N2)cc1 (stereo not drawn)	-	-	-	-	-	-
CCOC(=O)c1ccccc1NC1c2ccccc2C(=O)N1C1CCN(C(=O)OCC)CC1 (stereo not drawn)	-	-	-	.	-	2.4
SMILES	A340 absorber	NADH enzymes	PMK inhibit	DPM-DC inhibit	MK inhibit	Fluor 339 460
COc1ccc(-n2c(SCC(N)=O)nnc2-c2ccccc2F)cc1	-	-	-	-	-	-
CCOC(=O)c1ccccc1NCN1C(=O)CSC1=O	-	-	29	.	-	2.2
Cn1nc(-c2ccc(Cl)cc2)c2cc(C(=O)NCCN3CCOCC3)sc21	-	-	-	.	-	2.1
Clc1ccc2nc3ccccn3c2c1	-	-	-	.	-	2.2
CC(=O)c1sc(NC(=O)c2ccc(Cn3cc(Br)cn3)o2)nc1C	-	-	-	-	-	-
COc1cc(CN2CCC(C(=O)N3CCN(c4ccccc4F)CC3)CC2)ccc1O	-	-	-	-	-	-
COc1ccc(-c2nnc(-c3ccc(N(C)C)cc3)o2)cc1	-	-	-	.	-	2.1
